Screens deposited in PubChem by Broad Institute.
A selection: hits, their analogues and other compounds. The true share with any hit is near 3.3%.
ERAP1 HTS inh = blocks human ERAP1 aminopeptidase activity. Q9NZ08. recombinant ERAP1, Leu-AMC fluorescence, 60 min. inhibition, % at 10.7 µM. actives 0.15% (n = 340,000). AID 652197;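 active means mean replicate inhibition of at least 30%, or all replicates individually reaching that 30% level; inactive means mean below 30% and not every replicate reaching it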;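 further: 0% = neutral control wells and 100% = L-leucinethiol positive control wells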
Target sequence (Q9NZ08 whole entry, looked up): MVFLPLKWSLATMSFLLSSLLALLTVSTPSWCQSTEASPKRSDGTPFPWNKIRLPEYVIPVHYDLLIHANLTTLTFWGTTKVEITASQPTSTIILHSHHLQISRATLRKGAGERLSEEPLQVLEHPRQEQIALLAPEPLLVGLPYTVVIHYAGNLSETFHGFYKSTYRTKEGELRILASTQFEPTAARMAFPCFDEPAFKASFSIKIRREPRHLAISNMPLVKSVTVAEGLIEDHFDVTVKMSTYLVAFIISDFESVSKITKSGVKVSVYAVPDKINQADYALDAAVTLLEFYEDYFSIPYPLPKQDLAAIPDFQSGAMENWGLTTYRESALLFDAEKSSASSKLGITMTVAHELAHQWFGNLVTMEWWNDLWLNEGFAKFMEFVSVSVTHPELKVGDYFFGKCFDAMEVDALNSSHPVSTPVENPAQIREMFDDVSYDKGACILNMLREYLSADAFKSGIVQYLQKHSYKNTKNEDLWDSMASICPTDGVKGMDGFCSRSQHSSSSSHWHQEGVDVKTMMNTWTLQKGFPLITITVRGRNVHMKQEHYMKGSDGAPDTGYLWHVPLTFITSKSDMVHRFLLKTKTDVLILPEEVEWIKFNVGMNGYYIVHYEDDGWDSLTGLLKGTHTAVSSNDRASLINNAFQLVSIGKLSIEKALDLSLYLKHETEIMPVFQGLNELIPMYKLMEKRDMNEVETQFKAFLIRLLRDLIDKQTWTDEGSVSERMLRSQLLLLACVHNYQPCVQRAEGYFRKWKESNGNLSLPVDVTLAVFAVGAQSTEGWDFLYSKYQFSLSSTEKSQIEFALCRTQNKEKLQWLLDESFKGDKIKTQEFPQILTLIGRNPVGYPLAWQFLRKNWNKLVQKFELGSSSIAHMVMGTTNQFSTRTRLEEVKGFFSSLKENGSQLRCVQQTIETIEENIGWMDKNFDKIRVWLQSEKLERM
SIRT5 inh = inhibitors of human sirtuin-5 desuccinylase; actives 1.1% (n = 330,000); inhibition, % at 15 µM; Purified SirT5, succinyl-peptide AMC, trypsin-coupled fluorescence; in the data active means inhibition above about 15%
Casp6 inh = blocks human caspase-6 cleavage activity; purified caspase-6, Z-VEID-R110 cleavage fluorescence; actives 0.53% (n = 350,000); P55212; inhibition, % at 12.5 µM; AID 686996;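 active means mean inhibition across replicates at least about 35%, with every replicate also reaching that limit, limit read from the data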;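 further: 0% = median of neutral control wells and 100% = no fluorescence left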
FGF22 binding = shifts melting point of recombinant human FGF22; Q9HCT0; recombinant FGF22 thermal shift, SYPRO orange fluorescence; percent of sucrose octasulfate shift, DMSO zero; AID 651658; actives 1.5% (n = 340,000); activity (Tm shift, normalised), % at 9.99 µM;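 active means mean Tm shift, scaled 0 neutral to 100 positive control, at about 1.3% or above, every replicate too, limit read from the data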
GSIS activator = GLuc luminescence reporter in INS-1E cells, primary screen for activators of glucose-dependent secretion of insulin. activation, % at 16.6 µM. INS-1E GLuc reporter insulin secretion, 2-3 h. actives 0.61% (n = 370,000). AID 743287;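 active means lowest replicate activation of at least 40%, so every replicate reaches that level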;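 further: 0% = median of neutral control wells and 100% = median of IBMX positive control wells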
* marks the source's active call; other numbers are inactive results; nt = no result shown.

SMILES	ERAP1 HTS inh	SIRT5 inh	Casp6 inh	FGF22 binding	GSIS activator
CCCCC(CC)C1OCC(C[N+]2(C)CCOCC2)O1 (stereo unspecified)	83.1*	-4.3	-2.5	-0.2	0.4
CSc1c(CC(=O)NCCCO)n(Cc2ccccc2)c2ccccc12	-2.6	-0.2	-5.3	-0.2	6.8
CCN1[C@@H]2Cn3c(ccc(C4=CCCCC4)c3=O)[C@H]1[C@@H](C(=O)NCC(F)(F)F)[C@@H]2CO	nt	nt	nt	nt	11.7
C[C@H]1CCCCO[C@@H](CN(C)Cc2ccc(C(F)(F)F)cc2)[C@@H](C)CN([C@@H](C)CO)C(=O)c2cc(NS(=O)(=O)c3cccs3)ccc2O1	-2.2	13.7	-0.2	-0.7	-21.1
CO[C@H]1CN(C)C(=O)c2ccc(NS(C)(=O)=O)cc2OC[C@@H](C)N(C(=O)C2CC2)C[C@@H]1C	-1.9	-0.3	7.1	-0.3	15.9
CCCNC(=O)N1[C@H](CO)[C@@H](c2ccccc2)[C@@H]1CNC(=O)c1ccc(F)cc1	nt	nt	nt	nt	-4.6
CC1=NN(c2ccc(S(=O)(=O)O)cc2Cl)C(=O)C1	0.8	1.3	47.0*	1.2	-3.1
O=C(C[C@H]1C[C@H]2c3cc(NC(=O)C4CCC4)ccc3O[C@H]2[C@@H](CO)O1)NCCc1ccccc1	0.4	-0.9	6.1	0.0	16.0
CCC1=Nc2cc(C(=O)NCCN3CCOCC3)ccc2Sc2ccccc21	-1.2	4.1	-6.6	0.0	-3.5
C[C@@H]1CN([C@H](C)CO)C(=O)Cc2cc(NS(=O)(=O)c3cccs3)ccc2O[C@H]1CN(C)C(=O)Nc1cccc2ccccc12	nt	nt	nt	-0.1	4.0
CC(=O)Nc1ccc(C(=O)OCc2ccc(F)cc2)cc1	3.4	1.3	0.1	43.2*	-6.8
O=C(CSc1ncnc2scc(-c3ccccc3)c12)NC1CCS(=O)(=O)C1 (stereo unspecified)	-0.7	-0.5	1.3	0.0	15.6
Cc1c(C(=O)N2CCCC2)oc2ccc(Br)cc12	3.0	0.7	39.1*	0.0	8.0
CNC(=O)C[C@@H]1CC[C@H]2[C@H](COc3ccc(NC(=O)Nc4ccc(F)c(F)c4)cc3C(=O)N2C)O1	1.2	1.2	-0.1	nt	-15.0
C[C@@H]1CCCCO[C@H](CN(C)S(=O)(=O)c2ccc(Cl)cc2)[C@H](C)CN([C@@H](C)CO)C(=O)c2cc(NC(=O)Nc3ccc4c(c3)OCO4)ccc2O1	-1.4	1.0	-1.4	0.0	4.2
C[C@@H]1CN([C@@H](C)CO)C(=O)c2cc(NS(=O)(=O)c3ccccc3)ccc2O[C@@H]1CN(C)C(=O)Nc1ccccc1	-1.7	-3.9	-0.6	-0.5	0.0
O=C(C[C@H]1C=C[C@@H](NC(=O)C2CC2)[C@@H](CO)O1)NC1CCC1	-1.3	-1.1	-0.1	-0.1	24.2
Cc1ccc(C(=O)OCC(=O)c2c[nH]c3ccccc23)cc1	-1.8	1.3	-2.3	0.2	2.8
COC(=O)c1ccc2nc(-c3ccc(OC)c(OC)c3)c(Cc3ccccc3C(F)(F)F)n2c1	-1.8	21.7*	4.7	-0.2	-5.8
C[C@@H]1CCCCO[C@H](CN(C)Cc2ccc(Cl)c(Cl)c2)[C@@H](C)CN([C@H](C)CO)C(=O)c2cc(NS(=O)(=O)c3cccs3)ccc2O1	-3.7	6.9	-1.5	1.2*	-11.1
O=C(C[C@H]1C=C[C@@H](NS(=O)(=O)c2ccccc2)[C@H](CO)O1)N1CCN(c2ccccc2)CC1	2.6	-3.6	1.0	nt	13.0
C[C@H]1CN([C@@H](C)CO)C(=O)c2cc(NC(=O)CCCCCC(=O)Nc3ccccc3N)ccc2O[C@H]1CN(C)C(=O)Nc1ccc(F)cc1	-2.3	4.1	-0.6	-0.3	-12.8
O=C(C[C@H]1CC[C@H]2[C@@H](COC[C@@H](O)CN2C(=O)c2ccncc2)O1)Nc1ccc(-c2ccccc2)cc1	0.0	26.9*	2.7	-0.3	-9.8
CCc1ccc(CN(C)C(=O)C2CCC(=O)N(Cc3ccccn3)C2)cc1 (stereo unspecified)	-4.0	31.1*	-4.2	0.0	11.3
COc1ccc(C(=O)NCCCc2ccccc2)cc1	0.1	0.0	-0.5	0.0	nt
SMILES	ERAP1 HTS inh	SIRT5 inh	Casp6 inh	FGF22 binding	GSIS activator
COc1ccccc1C(=O)n1nc(-c2cccnc2)nc1N	0.5	2.6	-1.0	0.0	1.8
C[C@H]1CN([C@@H](C)CO)C(=O)c2cc(NC(=O)C3CC3)ccc2O[C@@H]1CN(C)C(=O)Nc1ccc(C(F)(F)F)cc1	-2.1	-0.3	-1.1	-0.1	2.1
Cc1noc(C)c1NC(=O)N(C)C[C@H]1Oc2ccc(NS(=O)(=O)c3cccs3)cc2CC(=O)N([C@@H](C)CO)C[C@@H]1C	nt	nt	nt	-0.1	27.0
O=S1(=O)CC(N2CCC(c3ccccc3)CC2)CN1Cc1ccccc1 (stereo unspecified)	6.1	37.2*	-4.0	0.0	-15.7
CCOc1ccc(OCCCC(=O)N2CCN(S(=O)(=O)c3ccc(Cl)cc3)CC2)cc1	32.1*	0.8	-4.3	-0.5	-4.1
CCCN(C)C[C@@H]1OCc2cn(nn2)CCCC(=O)N([C@@H](C)CO)C[C@@H]1C	0.2	-1.6	-0.2	0.0	7.7
CC(C)C[C@H]1CN([C@@H](Cc2ccc(O)cc2)CN2CCC[C@H]2CN2C(=O)C(=O)NC[C@@H]2Cc2ccccc2)C(=O)C(=O)N1CCc1ccccc1	-4.6	0.7	6.4	-0.2	nt
Cc1ccc(S(=O)(=O)N2CCN(C(=O)CNC(=O)c3ccc(Cl)cc3)CC2)cc1	-1.6	-1.3	-2.6	43.5*	-2.9
Cc1ccc(S(=O)(=O)N[C@H]2C=C[C@H](CC(=O)N3CCc4ccccc4C3)O[C@@H]2CO)cc1	1.5	0.1	1.2	-0.8	-5.9
C[C@@H]1CN([C@@H](C)CO)C(=O)c2cc(NC(=O)Nc3ccc4c(c3)OCO4)ccc2O[C@@H](C)CCCCO[C@@H]1CN(C)Cc1ccc(C(=O)O)cc1	-0.4	-6.0	-0.9	0.2	10.4
Cc1nn(-c2ccc(Cl)cc2)c(Cl)c1/C=C(\C#N)C(N)=O	-0.6	4.4	-4.9	0.3	13.1
Cc1ccnc(NC(=O)c2ccc(Cl)c(NC(=O)C(C)Oc3ccccc3)c2)c1 (stereo unspecified)	-3.5	2.0	5.1	43.2*	4.2
C[C@@H]1CN([C@@H](C)CO)C(=O)c2c(c3ccccc3n2C)-c2ccccc2CO[C@H]1CN(C)Cc1ccc(Cl)c(Cl)c1	3.3	-0.7	2.4	nt	4.2
COCC(=O)N(C)C[C@H]1Oc2ncc(-c3ccc(C#N)cc3)cc2C(=O)N([C@@H](C)CO)C[C@H]1C	2.1	-2.7	-5.5	0.3	-1.4
COc1cccc(NC(=O)COc2coc(CN3CCN(c4ccccc4)CC3)cc2=O)c1	2.8	-0.7	7.0	0.1	-8.6
COc1ccc(CC(=O)NC(C)c2nnc(SCCOc3ccc(OC)cc3)n2C)cc1 (stereo unspecified)	-3.7	29.3*	4.7	nt	-13.8
CCOc1ncccc1C(=O)OCc1ccc(C#N)cc1	nt	nt	nt	nt	54.7*
COCC(=O)N1[C@H](C#N)[C@H](c2ccccc2-c2cccc(F)c2)[C@H]1CO	4.1	24.2*	4.9	0.0	-2.9
COc1ccc(S(=O)(=O)Nc2cc3c4c(c2)CC(=O)N4CCC3)cc1OC	3.8	nt	2.3	-0.4	5.0
O=C(CCNc1n[nH]c(=O)[nH]c1=O)N/N=C/c1ccc(C(F)(F)F)cc1	2.7	-1.5	2.2	42.9*	-5.7
C[C@H]1CN([C@@H](C)CO)C(=O)Cc2cc(NS(C)(=O)=O)ccc2O[C@H]1CN(C)CC1CC1	3.9	3.2	-1.2	nt	10.4
CCC(=O)N1CC[C@@H]2[C@H](CO)Nc3ccc(C#Cc4ccc(OC)cc4)cc3[C@@H]21	2.0	16.8*	-5.3	0.0	3.6
COc1ccccc1N1CCN(CC(=O)Nc2ccc3c(c2)OCCO3)CC1	3.3	31.3*	-1.2	0.4	nt
